# Sampled rows, rich in hits. Any-hit rate of the full collection: about 3.8%.
# ATXN2 expr inh: Primary qHTS for Inhibitors of ATXN expression | HEK-293 ATXN2-luciferase reporter, luminescence, 24 h | Potency, µM (titrated, usually from 57 µM), inactives show at the highest dose activity change, negative = inhibition, most hits filed as inhibitors | 360,000 compounds, 0.72% hits; further: on the % scale 0 is the no-effect control and ±100 the full control effect; nearly all actives have a fitted effect of over 55% in size
#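 ATXN2-luciferase reporter cells (luciferase flanked by upstream and downstream ATXN2 gene portions) were treated 24 h at 37 °C with compounds at up to 57 uM. SteadyGlo luminescence gave expression; GF-AFC fluorescence gave viability.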
# HepG2 tox-1: qHTS for Inhibitors of TGF-b: Cytotox Counterscreen; AID 588856, 2011; HepG2 CAGA-GFP viability, ATP luminescence, 18 h; Potency, µM (highest dose often 46.1 µM), for the others: at the top dose activity change, negative = cytotoxicity, actives largely listed as cytotoxic; 410,000 compounds, 0.76% hits
#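 HepG2 CAGA-GFP cells (1000/well, DMEM with 1% FBS) received compound, then TGF-beta at 500 pg/mL final, and were incubated 18 hours at 37 degrees C. Viability was read by CellTiter-Glo luminescence. Media-only wells were set as complete cell-killing and DMSO as no toxicity.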
# ATXN viability: Viability Counterscreen for Primary qHTS for Inhibitors of ATXN expression; 400,000 compounds, 0.49% hits; AID 651635, 2014; Potency, µM (top dose mostly 56.7 µM), actives largely listed as cytotoxic; S2 cells (HEK-293 line with an ATXN2-luciferase reporter) viability, CellTiter-Fluor protease fluorescence, 24 h; further: nearly all actives have a fitted effect of over 40% in size
# HT1080NT lethal: qHTS for induction of synthetic lethality in tumor cells producing 2HG: qHTS for the HT-1080-NT fibrosarcoma cell line; HT-1080-NT fibrosarcoma viability, CellTiter-Glo ATP luminescence, 48 h; Potency, µM (doses to about 46.1 µM), for the others: at the top dose activity, negative = less viability, usual class: cytotoxic; 360,000 compounds, 1.6% hits;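 further: NT is the 2HG producing partner of a matched IDH1 knockdown line; 0% = DMSO-treated cells and -100% = media-only wells without cells; nearly all actives have a fitted effect of over 55% in size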
#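 HT-1080-NT; 750 cells/well; 5% FBS RPMI; 48 h compound, 37 degrees C; CellTiter-Glo luminescence; curve fitting and curve-class assignment.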
# TGFb inhibitor: qHTS for Inhibitors of TGF-b; HepG2 CAGA-GFP TGF-b/SMAD3 reporter, GFP fluorescence, 18 h; TGF-beta stimulated, 500 pg/mL final; 410,000 compounds, 1.2% hits; Potency, µM (titrated, usually from 46.1 µM), inactives show at the highest dose activity, negative = inhibition, actives largely listed as inhibitors; further: on the % scale 0 is the no-effect control and ±100 the full control effect; nearly all actives have a fitted effect of over 65% in size
#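 TGF-beta reporter screen: HEPG2 CAGA-GFP, 1% FBS, 500 pg/mL TGF-beta final, 18 h; per-cell GFP summed per well; curves fitted and categorized by class.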
# HT1080 IDH1KD tx: qHTS for induction of synthetic lethality in tumor cells producing 2HG: qHTS for the HT-1080-IDH1KD cell line | 360,000 compounds, 2% hits | Potency, µM (highest dose often 46.1 µM), for the others: at the top dose activity, negative = toxicity, hits mostly cytotoxic | HT-1080 IDH1 knockdown viability, ATP luminescence, 48 h;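 further: 0% = DMSO wells and -100% = cell-free medium wells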
#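 Luminescent ATP read-out (CellTiter-Glo, 10 min at room temperature) after 48 h compound exposure at 37 °C gave viability of IDH1-knockdown HT-1080 cells. Activity was normalised to DMSO and cell-free wells, then fitted as concentration-response curves.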
# TGFb confirm: qHTS for Inhibitors of TGF-b: Confirmation of Cherry Picks. shares compounds with TGFb inhibitor. HepG2 CAGA-GFP TGF-b reporter, GFP fluorescence, 18 h; cells stimulated with TGF-beta, 500 pg/mL. Potency, µM (top dose mostly 46.1 µM), for the others: top-dose activity, negative = inhibition, actives largely listed as inhibitors. 1,600 compounds, 63% hits. AID 720534, 2013; further: on the % scale 0 is the no-effect control and ±100 the full control effect; nearly all actives have a fitted effect of over 65% in size
# HepG2 tox-2: qHTS for Inhibitors of TGF-b: Cytotox Counterscreen for Cherry Picks | shares compounds with TGFb inhibitor | HepG2 CAGA-GFP viability, ATP luminescence, 18 h; cells stimulated with TGF-beta, 500 pg/mL | Potency, µM (top dose mostly 46.1 µM), for the others: top-dose activity, negative = cytotoxicity, most hits filed as inhibitors | 1,600 compounds, 27% hits | AID 720535, 2013; further: on the % scale 0 is the no-effect control and ±100 the full control effect; nearly all actives have a fitted effect of over 70% in size
# TGFb CCL64 inh: qHTS for Inhibitors of TGF-b: CCL64 Cells Orthogonal Assay for Cherry Picks; shares compounds with TGFb inhibitor; CCL64 CAGA-GFP reporter, TGF-b stimulated, GFP fluorescence, 18 h; Potency, µM (top dose mostly 46.1 µM), inactives show at the top dose activity, negative = inhibition, most hits filed as inhibitors; 1,600 compounds, 41% hits; further: nearly all actives have a fitted effect of over 65% in size
# COP TGFb inh: qHTS for Inhibitors of TGF-b: Hit Validation in HepG2 Cells using COP promoter. shares compounds with TGFb inhibitor. HepG2 COP-GFP TGF-b reporter, GFP fluorescence, 18 h; cells stimulated by added recombinant TGF-beta. Potency, µM (doses to about 46.1 µM), for inactives: top-dose activity, negative = inhibition, usual class: inhibitors. 1,600 compounds, 3% hits. AID 720537, 2013; further: nearly all actives have a fitted effect of over 70% in size
# * = called active by the depositor; i = inactive; ? = inconclusive; . = no result shown; [ ] = dose if it differs, or a comment. The call rests on the fitted dose curve; in most records, active means well fitted curve in the direction sought with a large enough effect; inconclusive means small, poorly fitted or top-dose-only effect, or another doubt; inactive means no such curve, though single readings can be large; an effect the other way counts as inactive or inconclusive. Potency means the concentration at half of the fitted maximal effect.
SMILES,ATXN2 expr inh,HepG2 tox-1,ATXN viability,HT1080NT lethal,TGFb inhibitor,HT1080 IDH1KD tx,TGFb confirm,HepG2 tox-2,TGFb CCL64 inh,COP TGFb inh
O=C(Oc1ccc([N+](=O)[O-])cc1)N1CCC(C(O)(c2ccc3c(c2)OCO3)c2ccc3c(c2)OCO3)CC1,-14%,.,.,.,.,.,.,.,.,.
O=C(NC(O)C(Cl)(Cl)Cl)NC(O)C(Cl)(Cl)Cl (stereo not given),6%,.,i,.,.,.,.,.,.,.
CCOC(=O)c1c(N)n(CCCOC(=O)c2ccco2)c2nc3ccccc3nc12,?,3.5µM*,i,23µM*,2.8µM*,18µM*,4.1µM*,5.2µM*,23µM*,5.8µM*
O=[N+]([O-])c1ccc(Cl)c([N+](=O)[O-])c1,?,7.1µM*,18µM*,5.2µM*,5µM*,18µM*,.,.,.,.
CC(C)Oc1cccc(NC(=O)c2ccccc2C(F)(F)F)c1,-13%[116 µM],.,i,.,.,.,.,.,.,.
COC(=O)C1=C(c2ccc(-c3ccccc3)c(F)c2)C[C@@H]2CC[C@H]1N2C(=O)N1CCCCC1,?,-5%,?,?,?,21µM*,.,.,.,.
CCOc1cc2c(cc1OCC)-n1cccc1C(c1c(O)cccc1OC)NC2 (stereo not given),-32%,-13%,i,21µM*,0%,21µM*,.,.,.,.
CS(=O)(=O)Nc1ccccc1C(=O)Nc1cc(Cl)cc(Cl)c1,22µM*,-26%,?,?,7.1µM*,11µM*,7.3µM*,?,8.2µM*,57%
CC(C)CN1C(=S)SC(C)(C)C1n1oc(=O)n(-c2ccc(Cl)cc2)c1=O (stereo not given),?,-34%,?,?,?,?,.,.,.,.
CCC(C)(C)NC(=O)Cn1c(-c2ccc(C)cc2)noc1=O,5%,72%,i,11%,31%,2%,.,.,.,.
